# High-throughput results as filed in PubChem BioAssay.
# D2 PAM-1: human D2 receptor positive allosteric modulation; DiscoveRx D2 beta-arrestin cells, luminescence, 90 min; 100% = 57 uM dopamine signal; potentiation, % (no concentration beside the values); hit rate 0.23% among 360,000; AID 624464; in the data active means potentiation above about 50%
# Target sequence (P14416 whole entry, looked up): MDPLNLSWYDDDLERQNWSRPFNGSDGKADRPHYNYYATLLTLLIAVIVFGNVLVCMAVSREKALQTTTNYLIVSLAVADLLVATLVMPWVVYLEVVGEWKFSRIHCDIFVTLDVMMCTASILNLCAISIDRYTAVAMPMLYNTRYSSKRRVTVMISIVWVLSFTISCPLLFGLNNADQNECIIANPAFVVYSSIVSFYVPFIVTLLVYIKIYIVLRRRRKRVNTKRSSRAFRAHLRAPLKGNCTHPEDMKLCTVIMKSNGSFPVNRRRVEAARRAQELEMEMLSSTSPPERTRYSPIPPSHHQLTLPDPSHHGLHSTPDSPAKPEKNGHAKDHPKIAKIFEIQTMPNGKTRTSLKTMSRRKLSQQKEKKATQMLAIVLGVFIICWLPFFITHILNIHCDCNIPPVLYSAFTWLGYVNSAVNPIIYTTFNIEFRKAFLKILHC
#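 D2 cells co-treated with compound plus 50 nM dopamine (EC20) for 90 min at 37 deg C to detect potentiation. Beta-arrestin recruitment was read as enzyme-fragment luminescence after 1 h at ambient temperature. Full response was set by 57 uM dopamine.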
# D2 antagonist: antagonists of human D2 dopamine receptor; HEK293 TREx D2 cells, calcium flux, dopamine EC80; P14416; hit rate 2% among 340,000; inhibition, % at 10 µM; in the data active means inhibition above about 30%; inactive means below that, where a call was filed; further: 0% is about no effect
#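 Calcium mobilization kinetics were recorded at 1 s intervals in tetracycline-induced HEK293 T-REx D2 cells, first for 180 s after compound addition and then 180 s after EC80 dopamine.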
# D2 ag-1: agonists of human D2 dopamine receptor (beta-arrestin); P14416; DiscoveRx PathHunter D2 beta-arrestin, luminescence, 90 min; 100% = 57 uM dopamine signal; activation, % (concentration not given with the values); hit rate 0.084% among 360,000; in the data active means activation above about 40%
#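 DiscoveRx PathHunter D2 beta-arrestin cells (2,100/well) attached overnight, then compound-stimulated 90 min at 37 C in HBSS/10 mM HEPES/0.1% Tween-20 buffer; beta-galactosidase complementation read by luminescence after 1 h at ambient temperature. Dopamine 57 uM final (EC100) as control.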
# D2 PAM-2: D2 dopamine receptor (human) potentiation. P14416. HEK293 T-REx D2, calcium flux, EC20 dopamine potentiation. potentiation, % at 10 µM. hit rate 0.34% among 340,000. AID 485347;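 active means potentiation over 3 SD above the plate norm, cut at about 30% in these data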; further: 0% is about no effect
#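 Potentiation of an EC20 dopamine calcium response measured kinetically over 180 s, after a preceding 180 s compound-only read flagging agonists. Cells: inducible Hek293 Trex D2 line, 4000/well, cultured overnight at 30 C before dye loading.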
# D2 ag-2: D2 dopamine receptor (human) agonism | P14416 | HEK293 T-REx D2 cells, calcium flux agonist mode | activation, % at 2 µM | hit rate 0.53% among 340,000;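 active means activation over 3 SD above normal in the single-dose calcium agonist read, cut at about 30% in these data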; further: 0% is about no effect
#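 Agonism scored from kinetic calcium signal (1 read/sec, 180 s) following compound pin transfer, after a 10 s baseline. Cells: HEK293 Trex line expressing inducible D2 receptor coupled to calcium, dye-loaded after overnight culture at 30 C.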
# Active calls of the source: *; . = no result shown. A selection: hits, their analogues and other compounds. The true share with any hit is near 2.4%.
SMILES,D2 PAM-1,D2 antagonist,D2 ag-1,D2 PAM-2,D2 ag-2
CCOc1cccc2sc(N(CCN(C)C)C(=O)/C=C/c3cccs3)nc12,-32.4,65.9*,-3.2,-23.1,-0.7
Fc1ccc(N2CCN(Cc3nnc(-c4ccccc4Cl)o3)CC2)cc1,.,.,.,-8.3,0.5
COCCNC(=O)CN1C(=O)COc2ccc(S(=O)(=O)N3CCOCC3)cc21,.,.,.,-15.6,1.3
COc1ccc(C(C#N)(CCC#N)CCC#N)cc1OC,-19.6,79.5*,-1.7,-23.6,1.6
CCOC(=O)c1c(O)cc(C)cc1Nc1ccccc1,-3.6,32.2*,-1.5,3.8,2.4
COc1ccc(NC(=O)c2cc(-c3ccccc3OC)on2)cc1,-9.9,32.5*,-2.0,-26.6,-0.5
Cc1cc(C)cc(CSc2ccc(S(=O)(=O)N3CCCC3)cn2)c1,0.4,-0.5,-0.1,-12.7,1.0
Fc1cccc(NC(=S)NC2CCCCCCC2)c1,-18.5,15.6,-5.1,2.1,7.3
CN1C(=O)[C@H]2[C@@H](/C=C/c3ccccc3)N3C(=O)CN(CCO)C(=O)[C@@]3(C)[C@H]2C1=O,-10.6,-15.1,-6.4,4.6,0.4
CCn1c(CN2CCN(C)CC2)nc2cc(NC(=O)c3cc(OC)c(OC)c(OC)c3)ccc21,.,.,.,-9.0,2.1
O=C(NC1CC2CCC(C1)N2Cc1ccccc1)c1ccccc1Cl (stereo not given),-3.0,74.5*,-0.9,-21.4,1.5
N#Cc1c(-c2cccs2)cc(-c2cccnc2)nc1N,-1.3,48.7*,-0.4,-2.1,0.2
N#Cc1cnc(SCC(=O)Nc2ccccc2C(F)(F)F)nc1N,-7.4,32.0*,-0.3,-0.7,1.3
c1ccc(CN2CCC(Nc3ncnc4sccc34)CC2)cc1,-13.3,77.5*,-3.9,-19.0,0.9
CCOC(=O)c1ccc(NC2=CC(=O)C(=O)c3ccccc32)cc1,111.8*,-7.8,9.8,-6.2,-0.3
CCO[C@H]1OC(C(=O)O)=C[C@@H](c2csc3ccccc23)[C@@H]1CCCO,-2.7,31.6*,-0.2,10.8,-0.2
Cc1ccc(-c2ocnc2C(=O)Nc2ccccc2C(=O)N2CCCC2)cc1,-6.6,57.1*,0.3,-10.9,-0.6
COc1ccc(Nc2nc(CC(C)=O)ns2)cc1,-5.3,9.6,-2.2,-2.8,0.9
O=C(COc1ccc2ccccc2c1)NNC(=O)c1ccccc1,-6.3,47.6*,-2.8,5.7,1.9
COc1cccc(-c2ccc3nnc(SCC(=O)N4CCCC4)n3n2)c1,0.6,4.9,-4.4,-5.3,0.1
Cc1ccc(C)c(OCC(O)CN2CCc3ccccc3C2)c1C (stereo not given),-21.7,-12.1,-1.3,-20.2,0.1
CCOc1ccc(NC(=O)/C(C#N)=C/c2ccc(N3CCCC3)c(C)c2)cc1,6.1,38.4*,5.8,-3.5,32.5*
COc1ccccc1N1CCN(CC(=O)Nc2ccc(C)c(F)c2)CC1,-36.6,-8.0,-3.6,0.3,-1.0
Cc1ccc(CSCCC(=O)N2CCN(c3cc(C)ccc3C)CC2)cc1,.,.,.,19.0,.
O=C(COC(=O)c1ccc(Sc2ccccc2)c([N+](=O)[O-])c1)NC1CCS(=O)(=O)C1 (stereo not given),-11.6,32.2*,-0.7,7.9,0.6
O=C(COC(=O)C1(c2ccccc2)CC1)N1CCN(c2ccc(F)cc2)CC1,-11.4,35.5*,-0.7,14.7,-0.1
CCC(=O)Nc1cccc(NC(=O)CSc2nnc(C3CC3)n2C)c1,2.4,30.9*,-2.2,0.4,0.3
CCOc1ccc(NC(=O)c2ccc(F)c(S(=O)(=O)N(CC)Cc3ccccc3)c2)cc1,.,.,.,9.8,0.5
CCOc1ccc(CNC(=O)c2cccn2-c2nnc(N3CCCCC3)s2)cc1OC,.,.,.,12.9,-0.2
